Screens: PubChem BioAssay, several laboratories
LGR2 inh: Drosophila LGR2 receptor signaling inhibition. HEK293 LGR2, CRE-luciferase, bursicon-stimulated, 4 h. inhibition, % at 9.99 µM. 0.35% of 380,000 active;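 active means drop in luminescence signal, shown as inhibition above about 50% in the replicate tests, limit read from the data, passing the limit was not always enough; inconclusive means probably only some replicates passing the limit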;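 further: agonist challenge used bursicon conditioned medium at about half maximal strength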
EWS-Fli block: blocks EWS/Fli oncoprotein-driven transcription. A673 NR0B1-luciferase reporter, viability-normalised. inhibition, % at 12.6 µM. 0.67% of 350,000 active. AID 651661;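 active means mean inhibition of at least 50% after viability correction, with every replicate also passing that limit; inconclusive means mean reaches 50% but only one of two replicates passes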;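 further: firefly luciferase signal divided by Alamar Blue viability fluorescence both relative to DMSO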
TROY signal inh: TROY signaling inhibition. Q293 LMP1-TROYcd NF-kB luciferase reporter, 4 h. AID 1347056. inhibition, % at 10 µM. 0.98% of 360,000 active;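 active means compounds whose plate-normalised and pattern-corrected inhibition of the luciferase reporter signal at the single screening dose is 50% or more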
EBV LMP1 NFkB: reduces LMP1-driven NF-kappaB luciferase signal; LMP1-induced NF-kappaB luciferase reporter cells, luminescence; inhibition, % at 12.5 µM; 0.69% of 350,000 active; in the data active means inhibition above about 41%; inconclusive means no clear call, values can overlap the other calls;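 further: 0% = neutral control wells and 100% = reference inhibitor control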
PAX8 reporter: lowers PAX8-driven luciferase in RMG-I cells | RMG-I TPO-luciferase reporter, SteadyGlo, 24 h | inhibition, % at 12.6 µM | 1.2% of 360,000 active;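 active means mean replicate inhibition at least 60% with every replicate also reaching 60%; inconclusive means only one of the two criteria is met; inactive means mean below 60% and not all replicates reaching 60%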;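 further: luciferase light reporting Pax8 driven TPO promoter activity; plate controls were median of neutral control wells for no effect and mitoxantrone controls for full effect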
TWEAK-Fn14 inh: inhibitors of TWEAK-Fn14 interaction signaling; TWEAK-stimulated Fn14 reporter cells, luciferase luminescence, 8 h; inhibition, % at 10 µM; 2% of 360,000 active; in the data active means inhibition above about 50%
The depositor's hits bear a star; ? = inconclusive; . = no result given; ! = not active in a repeat. Sampled rows, rich in hits. Any-hit rate of the full collection: about 3.2%.

SMILES | LGR2 inh | EWS-Fli block | TROY signal inh | EBV LMP1 NFkB | PAX8 reporter | TWEAK-Fn14 inh
O=C(Cc1cccs1)N1CCN=C1SCc1ccc(Br)cc1 | 11 | 2 | 7 | -6 | -9 | 3
O=C(c1ccccc1)N1C[C@@H]2[C@H](c3ccccc31)[C@@H](CO)N2Cc1ccccc1F | 4 | 3 | . | . | 27 | .
Nc1ccc(-c2nc3ccc(N)cc3o2)cc1 | -18 | -6 | -24 | 8 | -68 | 22
O=C(NC1CCCCC1)N1CC(=O)N2[C@H](C1)[C@H](c1ccc(-c3cccnc3)cc1)[C@@H]2CO | 26 | -4 | . | . | . | .
O=C(C[C@@H]1CC[C@@H]2[C@H](COC[C@@H](O)CN2S(=O)(=O)c2cccc(F)c2)O1)Nc1ccccc1 | 14 | . | . | . | . | .
O=C(c1cccc([N+](=O)[O-])c1)N1CCN(c2cccc(Cl)c2)CC1 | -8 | . | 9 | 16 | 38 | 7
Cc1ccc(C)c(S(=O)(=O)N2CCN(Cc3ccc(O)c4ncccc34)CC2)c1 | 16 | 23 | 1 | 19 | 73* | 5
O=C(/C=C/c1ccccc1)CCN1CCOCC1 | -23 | 15 | 12 | 4 | 29 | 19
CCN(CC)c1ccc(/C=N/Nc2nc3ccccc3[nH]2)cc1 | -25 | . | 43 | -10 | 81* | 95*
CC(=O)Nc1cccc(-c2cc(NC=O)c3ncc(-c4ccc(C(C)=O)cc4)n3c2)c1 | 0 | 7 | 25 | . | 71* | 20
O=C(NC1CCCCC1)C(c1ccccc1)N(Cc1ccco1)C(=O)c1csnn1 (stereo not given) | 1 | 1 | 4 | -18 | -4 | 64*
Cc1cccc(C(P(=O)(c2ccccc2)c2ccccc2)P(=O)(c2ccccc2)c2ccccc2)n1 | -5 | . | -1 | -12 | -15 | 79*
Cc1ccc2[nH]c(C(=O)NN=C3CCCCC3)c(-c3ccccc3)c2c1 | -1 | 1 | 27 | -2 | 6 | 51*
Brc1ccc(N=Nc2ccc3ccccc3n2)cc1 | 95* | 77* | 76* | 63* | 79* | 99*
O=C(C[C@@H]1C[C@@H]2c3cc(NC(=O)Nc4ccccc4)ccc3O[C@@H]2[C@@H](CO)O1)NC1CCCC1 | 2 | -13 | . | . | -9 | .
CN1C(=O)/C(=C/c2coc3ccc(O)cc3c2=O)SC1=S | -4 | 3 | -42 | -7 | -6 | -28
O=c1c2ccccc2ncn1CCCOc1ccccc1[N+](=O)[O-] | -44 | . | -48 | -17 | . | -2
COc1ccccc1-c1nnc(Sc2nc([N+](=O)[O-])nn2C)o1 | 31 | . | 31 | 57* | . | 84*
COc1ccc(CC(=O)Nc2nc(-c3ccc(F)c(F)c3)cs2)cc1 | 4 | 16 | 55* | 0 | 11 | 47
Cc1cc(OCCCn2cnc3ccccc3c2=O)ccc1[N+](=O)[O-] | -4 | 3 | -7 | -1 | 88* | -5
CCCNC(=O)N(C)C[C@@H]1Oc2cc(C3=CCCC3)ccc2S(=O)(=O)N([C@H](C)CO)C[C@@H]1C | -7 | -4 | . | . | -7 | .
CC(C)NC(=O)Nc1cccc2c1O[C@H](CN(C)Cc1ccc(C(=O)O)cc1)[C@H](C)CN([C@H](C)CO)C2=O | 4 | 1 | . | . | 2 | .
COc1ccc(-c2nnc(SCC(=O)NCCc3ccccc3)o2)cc1 | . | . | . | 3 | . | 87*
CC(=O)Nc1ccccc1N(CC(O)Cn1c2ccccc2c2ccccc21)S(=O)(=O)c1ccc(C)cc1 (stereo not given) | 3 | -15 | 11 | -18 | 24 | 53*
CCC(=O)Nc1ccc2c(c1)C(=O)N(C)[C@H]1CC[C@@H](CC(=O)NCC3CC3)O[C@@H]1CO2 | 10 | -3 | . | . | 0 | .
SMILES | LGR2 inh | EWS-Fli block | TROY signal inh | EBV LMP1 NFkB | PAX8 reporter | TWEAK-Fn14 inh
O=C(C[C@H]1C[C@H](C(=O)N2CCCCC2)[C@@]2(CCc3ccccc3)c3[nH]c4ccc(Cl)cc4c3CCN2C1=O)NCCCn1ccnc1 | 3 | 13 | 55* | 12 | 36 | 32
CO[C@@H]1CN(C)C(=O)c2cc(NC(=O)C3CCCC3)ccc2OC[C@@H](C)N(C(=O)CC2CC2)C[C@@H]1C | -8 | 5 | . | . | . | .
CN(c1ccccc1)c1ccc(/C=C/[N+](=O)[O-])cc1 | 102* | 64* | 89* | 18 | -4 | 103*
O=C(O)c1cc(/C=C/c2ccc(N3CCOCC3)c([N+](=O)[O-])c2)nc2ccccc12 | -4 | -21 | -42 | 16 | 1 | -7
CN1C(=O)c2cc(NC(=O)C3CC3)ccc2OC[C@H]2O[C@H](CC(=O)NCCc3ccncc3)CC[C@@H]21 | 23 | -5 | . | . | 8 | .
O=C([C@H]1[C@H](CO)[C@H]2Cn3c(ccc(/C=C/c4ccccc4)c3=O)[C@H]2N1CC1CC1)N1CCOCC1 | -3 | 1 | . | . | 32 | .
O=C(Cc1ccccn1)NCC[C@H]1CC[C@H](NC(=O)Nc2ccc(C(F)(F)F)cc2)[C@H](CO)O1 | -23 | -9 | . | . | 69* | .
C/C(=N\Nc1ccc(C(=O)O)cc1)c1ccc(Br)cc1 | -24 | 49 | 14 | 4 | 0 | 66*
CN(C)CCCNC(=O)C[C@@H]1CC[C@H](NS(=O)(=O)c2ccc(F)cc2)[C@@H](CO)O1 | 3 | -2 | . | . | -3 | .
COc1ccc(CNC(=O)CSc2nnc3c(n2)[nH]c2ccc(OC)cc23)cc1 | -15 | 8 | -27 | -8 | 14 | -24
O=C(Nc1ccccc1)N1CCCCN2[C@@H](CO)[C@@H](c3ccc(C#Cc4ccccc4)cc3)[C@@H]2C1 | 3 | 43 | . | . | 107* | .
CCS(=O)(=O)Nc1ccc2c(c1)C(=O)N(C)[C@H]1CC[C@H](CC(=O)Nc3ccccc3C)O[C@@H]1CO2 | -5 | -5 | . | . | . | .
O=C(N[C@H]1CC[C@H](CCn2cc(-c3ccccn3)nn2)O[C@@H]1CO)c1cccnc1 | -7 | 1 | . | . | -3 | .
CCOc1ccc(NC(=O)NCCCN2CCCC2)cc1 | -7 | . | -7 | -6 | . | 90*
Cc1ccc(C2(c3ccc(C)cc3)CC2C(=O)Nc2ccc([N+](=O)[O-])cc2O)cc1 (stereo not given) | . | . | 56* | 38 | . | 66*
COc1ccccc1NC(=O)C[C@H]1CC[C@H]2[C@@H](COc3ccc(NC(C)=O)cc3C(=O)N2C)O1 | -9 | -1 | . | . | . | .
CCn1nc([N+](=O)[O-])c(C(C#N)c2nc3ccccc3n2C)c(Cl)c1=O (stereo not given) | 3 | 13 | 9 | 1 | -1 | 69*
CNC[C@H]1OCCCC[C@@H](C)Oc2ccc(NS(=O)(=O)c3ccc(Cl)cc3)cc2C(=O)N([C@@H](C)CO)C[C@H]1C | 13 | -16 | . | . | -12 | .
